# Screens as filed in PubChem.
# Sampled rows, rich in hits. Any-hit rate of the full collection: about 1.6%.
# KCNQ2 pot – potentiators of rat KCNQ2 potassium channel; Potassium voltage-gated channel subfamily KQT member 2 (Rattus norvegicus), O88943; CHO-K1 KCNQ2, FluxOR thallium flux fluorescence; active compounds read high; B-score at 10 µM; actives 0.54% (n = 310,000);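 active = fluorescence ratio B-score at least 3 SD of library B-scores, with initial fluorescence B-score within 3 of them, cut at about 5.3 in these data; same plate scores as AID 2156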;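 also: B-score of peak minus minimum over baseline fluorescence ratio after K+ and Tl+ stimulus; positive B-score means potentiation of KCNQ2 with more thallium influx and brighter signal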
# KCNQ2 block – rat KCNQ2 potassium channel inhibitors, primary screen, cell-based, CHO-K1, FluxOR thallium flux, B-score; Potassium voltage-gated channel subfamily KQT member 2 (Rattus norvegicus), O88943; 20 min; active compounds read low; B-score at 10 µM; actives 1.1% (n = 310,000);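 active = fluorescence ratio B-score at most minus 3 library SDs, with starting brightness B-score within 2 library SDs, cut at about -5.5 in these data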
# The depositor's hits bear a star; i = inactive; / = no result given.
SMILES,KCNQ2 pot,KCNQ2 block
CC1(C)Cc2cccc(OCC(=O)NCCOc3ccccc3)c2O1,/,i
CC(=O)O[C@@H]1[C@@H](O)[C@@H](O)[C@H](Oc2c(-c3ccc(O)cc3)oc3c(CC=C(C)C)c(O)cc(O)c3c2=O)O[C@H]1C,-10,-10*
NC(=O)c1c(/N=C/c2cccs2)sc2c1CCCC2,0.46,i
COC(=O)Cc1ccc(NC(=S)N2CCCC(CO)C2)cc1 (stereo unspecified),1,i
CC(CC(=O)NC(C)c1ccc2c(c1)OCCO2)c1ccccc1 (stereo unspecified),9.3*,i
O=C(CSc1ncnc2sc3c(c12)CCC3)Nc1ccccc1C(=O)O,0.71,i
Cc1cc(C)c[n+](-c2[nH]c(=O)sc2/C=N/NC([S-])=Nc2ccccc2)c1,/,i
Cc1[nH]c(=O)c(C(=O)/C=C/c2ccccc2F)c2c1CCCC2,/,i
COc1ccc(C(C)=O)cc1CSc1nc2ccccc2c(=O)n1-c1ccccc1,/,i
N=C1C(c2ccccc2)=C(O)CN1CCO,0.7,i
Cc1ccccc1Nc1nc(N)nc(CSCC(=O)Nc2cccc(Br)c2)n1,27*,i
Cc1ccc(NC2=C(NC(=O)c3ccccc3)C(=O)c3ccccc3C2=O)cc1Cl,/,i
Cc1ccc(COc2ccc(/C=N/O)cc2)cc1,/,i
Cc1cccc(OCc2nnc(SCC(=O)N3c4ccccc4CC3C)n2C)c1C (stereo unspecified),-6,-6*
O=C(NCC1CCCO1)c1cc(-c2ccccc2)nc2ccc(Br)cc12 (stereo unspecified),-7.4,-7.4*
COc1cccc(C(=O)NCC2(c3ccc(OC)c(OC)c3)CCCC2)c1,1.5,i
O=C(C1COc2ccccc2O1)N1CCN(c2ccccc2Cl)CC1 (stereo unspecified),-7.4,-7.4*
CCN(CC)S(=O)(=O)c1cc(C(=O)n2cccn2)c(Cl)cc1Cl,/,i
COc1ccccc1N1N=C(c2ccc([N+](=O)[O-])cc2)CC1c1ccccc1 (stereo unspecified),-6.9,-6.9*
CC(C)N1C(=O)CSC1c1ccc(Br)cc1 (stereo unspecified),/,i
COc1cc2cc(CN(CCc3cccc(C)c3)C(=S)NCCCN3CCOCC3)c(=O)[nH]c2cc1OC,/,i
O=C(/C(=C\c1ccccc1)c1nc2ccccc2[nH]1)c1ccc(Cl)cc1,0.99,i
CCc1ccc(N2C(=O)Nc3ccccc3C2(O)C(=O)N2CCN(c3ccccn3)CC2)cc1 (stereo unspecified),/,i
CC(C)(C)C1CCC(=O)N(CCSc2ccccc2)CC1 (stereo unspecified),/,i
O=C(N/N=C/c1ccccn1)c1cc(-c2ccc(Cl)cc2)nc2ccccc12,9.6*,i
SMILES,KCNQ2 pot,KCNQ2 block
CCCC1=Nc2cc(C(=O)N3CCN(c4ccccn4)CC3)ccc2Sc2ccc(C)cc21,-5.7,-5.7*
O=C(CCN1CCC(c2ccccc2)C1)c1ccc2c(c1)OCCO2 (stereo unspecified),-6.2,-6.2*
O=C(c1ccc(-c2cccc(C(F)(F)F)c2)o1)N1CCCCCCC1,-6.2,-6.2*
CCc1ccc(C(C)(O)C(CN2CCOCC2)c2ccccc2)cc1 (stereo unspecified),0.41,i
COc1cc(CCC(=O)NNC(=O)c2cccc(Cl)c2)cc(OC)c1OC,1.2,i
CCN(CC)S(=O)(=O)c1ccc(N2CCCCC2)c(C(=O)Nc2ccccc2N2CCOCC2)c1,-8,-8*
NC(=O)c1ccc(NC(=O)CCN=C2NS(=O)(=O)c3ccccc32)cc1,1.1,i
COc1cccc(C(c2nnnn2Cc2ccco2)N2CCN(c3cccc(C)c3C)CC2)c1OC (stereo unspecified),-6.2,-6.2*
CN(C)CCNC(=O)c1ccc(COc2ccc(Cl)cc2Cl)cc1,-7.6,-7.6*
COc1ccnc2c1c(=O)n(Cc1ccccc1Cl)c(=O)n2C,/,i
NC(=O)c1nsc(C(=O)N(Cc2cccnc2)C(C(=O)NCc2ccc(F)cc2)c2ccc(F)cc2)c1N (stereo unspecified),1.7,i
Cc1ccccc1CSc1ccc(-c2ccc3c(c2)OCO3)nn1,-5.8,-5.8*
Cc1ccc(NC(=O)CC(NCC2CCCO2)C(=O)O)cc1C (stereo unspecified),/,i
CCOc1cc(CNCCCN2CCOCC2)cc(Br)c1OCc1ccccc1Cl,-5.9,-5.9*
COc1ccc(OC)c(NC(=O)CN(Cc2ccc(F)cc2)C2CCCCC2)c1,-7.9,-7.9*
CC1CCN(C(=O)COC(=O)c2ccc3c(c2)OCO3)CC1,5.2,i
CCC(CO)N=C1CC(C)(C)CC(=O)/C1=C(/O)CCCN1C(=O)c2ccccc2C1=O (stereo unspecified),/,i
COc1ccc(C(=O)OCC(=O)NCCN2C(=O)CSC2=O)cc1,0.57,i
O=C(/C=C/c1ccc([N+](=O)[O-])cc1)c1ccco1,-7.3,-7.3*
O=C(/C=C/c1ccc(Cl)cc1)N1CCN(c2ccccn2)CC1,/,i
N/C(Cc1ccc([N+](=O)[O-])cc1)=N\OC(=O)CC1CCCCC1,8*,i
COc1cccc(N2CN(CCc3ccccc3)CNC2=S)c1,0.16,i
COCc1cc(C)nc(N/N=C/c2ccc(Cl)c(Cl)c2)c1C#N,1.3,i
O=C(NCC1(c2ccccc2)CCCC1)C1(c2ccccc2)CCCC1,-7,-7*
Cn1c(NC(=O)c2cc(-c3ccc4c(c3)OCO4)nc3ccccc23)cc(=O)n(C)c1=O,/,i
SMILES,KCNQ2 pot,KCNQ2 block
CN(C)c1cccc(/C=C(\C#N)c2ccccc2)c1,-5.7,-5.7*
O=C(Nc1cc(S(=O)(=O)N2CCCCC2)ccc1N1CCCCC1)C1CC1,/,i
Cc1ccc(OCC(=O)NCCCNC(=O)c2ccc(C)nc2)cc1,0.93,i
CCCc1nnc(SCC(=O)NC2CC2)n1C,/,i
Clc1ccc(SCc2cn3ccsc3n2)cc1,/,i
CCN1CCN(C(=O)CSCc2nc(-c3ccc(OC)c(OC)c3)oc2C)CC1,/,i
Cc1c(C(N)=O)c(-c2ccccc2)nn1-c1ccccc1,0.5,i
Cc1ccc2c(c1)c1c(c(=O)n(-c3ccccc3C)c(=O)n1CC(=O)NCC1CCCO1)n2C (stereo unspecified),/,i
CC1(C)OC(=O)N(c2ccccc2)C12C=Cc1cc(Br)ccc1O2 (stereo unspecified),/,i
Cc1ccc2oc(C(=O)Nc3ccc(S(=O)(=O)Nc4ncccn4)cc3)c(C)c2c1,/,i
CC(Oc1ccc(F)cc1)C(=O)Nc1ccccc1N1CCCCC1 (stereo unspecified),-7.7,-7.7*
O=C(COC(=O)C1CC(=O)N(Cc2ccccc2)C1)c1ccc(Br)cc1 (stereo unspecified),/,i
COc1ccc(NC(=O)CSc2nnc(CCC(=O)Nc3ccc(C)c(Cl)c3)n2C)cc1,1.8,i
Cc1cccc(N2CCN(CCCNC(=O)c3ccc(NC(=O)C4=CSCCO4)cc3)CC2C)c1 (stereo unspecified),0.78,i
CCCCNC(=O)CNC(=S)N(Cc1ccccc1F)C1CCCCC1,-6.8,-6.8*
CN(C)S(=O)(=O)c1cccc(NC(=O)c2ccc(COc3ccccc3)cc2)c1,-5.8,-5.8*
Cc1ccc(CN(CC(O)COc2cccc3[nH]cc(C)c23)C(C)(C)C)cc1 (stereo unspecified),-6.7,-6.7*
